# Source: PubChem BioAssay (NCATS)
# Records with an inconclusive call do not appear. Where a call stands in place of a potency, no number is given. The source made the active and inactive calls. Unless noted, the call rests on the fitted dose curve; in most records, active means well fitted curve in the direction sought with a large enough effect; inconclusive means small, poorly fitted or top-dose-only effect, or another doubt; inactive means no such curve, though single readings can be large; an effect the other way counts as inactive or inconclusive.
# Assays:
# [1] = biological target: Thioredoxin reductase 1, cytoplasmic (Rattus norvegicus) (UniProt O89049); assay: qHTS Assay for Substrates of Mammalian Selenoprotein Thioredoxin Reductase 1 (TrxR1) (AID 488772);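 further: series mostly up to about 57 µM; a drop in NADPH fluorescence below the no-compound background marks a TrxR1 substrate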
# Sequence of Thioredoxin reductase 1, cytoplasmic (Rattus norvegicus) (O89049 whole entry, looked up): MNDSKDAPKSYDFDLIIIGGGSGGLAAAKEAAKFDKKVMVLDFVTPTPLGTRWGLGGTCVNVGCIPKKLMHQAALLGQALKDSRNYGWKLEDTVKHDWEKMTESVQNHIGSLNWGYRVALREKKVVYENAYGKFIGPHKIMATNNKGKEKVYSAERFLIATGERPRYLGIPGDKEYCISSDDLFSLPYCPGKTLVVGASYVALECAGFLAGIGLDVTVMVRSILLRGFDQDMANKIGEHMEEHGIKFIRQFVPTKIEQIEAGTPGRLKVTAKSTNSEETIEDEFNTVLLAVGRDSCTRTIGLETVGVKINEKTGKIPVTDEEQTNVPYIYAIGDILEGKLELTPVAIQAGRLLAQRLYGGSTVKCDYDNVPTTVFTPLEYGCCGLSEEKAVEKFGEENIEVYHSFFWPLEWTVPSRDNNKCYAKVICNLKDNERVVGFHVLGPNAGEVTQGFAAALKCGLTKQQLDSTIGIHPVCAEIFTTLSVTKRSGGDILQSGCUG
# In short: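 In this dual-purpose format, potential substrates are identified from the first fluorescence read after selenite addition, not from the 8-minute delta. Rat enzyme is preincubated with NADPH and then with compound at ~22 deg C.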
# [2] = biological target: Thioredoxin reductase 1, cytoplasmic (Rattus norvegicus) (UniProt O89049); assay: qHTS Assay for Inhibitors of Mammalian Selenoprotein Thioredoxin Reductase 1 (TrxR1) (AID 488773);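 further: drop in NADPH fluorescence over an 8 min run after selenite addition; series mostly up to about 57 µM; nearly all actives have a fitted effect of over 40% in size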
# In short: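 Inhibition is scored from the loss of NADPH fluorescence between first and last reads of an 8-min kinetic run. Selenite (400 uM) was the substrate, added after 15 min compound preincubation at room temperature.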
# [3] = biological target: Flap endonuclease 1 (Homo sapiens) (UniProt P39748); assay: qHTS Validation Assay for the Inhibitors of Human Flap endonuclease 1 (FEN1) (AID 488816)
# Sequence of Flap endonuclease 1 (Homo sapiens) (P39748 whole entry, looked up): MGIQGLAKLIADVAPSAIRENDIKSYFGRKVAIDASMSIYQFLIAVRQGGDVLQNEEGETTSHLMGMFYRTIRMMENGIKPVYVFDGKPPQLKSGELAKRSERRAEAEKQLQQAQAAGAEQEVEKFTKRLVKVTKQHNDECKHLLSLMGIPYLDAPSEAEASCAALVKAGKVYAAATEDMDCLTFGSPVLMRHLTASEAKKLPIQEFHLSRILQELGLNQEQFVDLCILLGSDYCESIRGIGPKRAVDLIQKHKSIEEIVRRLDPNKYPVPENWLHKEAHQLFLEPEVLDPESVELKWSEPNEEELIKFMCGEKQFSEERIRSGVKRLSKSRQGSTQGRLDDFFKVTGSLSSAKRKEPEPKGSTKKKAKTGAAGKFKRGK
# In short: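 qHTS format: compounds and 10 nM FEN1 incubated 15 min at room temperature before adding 50 nM substrate. Cleavage followed by reads at 0 and 15 min; normalized data fitted to a four-parameter Hill curve.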
# [4] = biological target: M-phase phosphoprotein 8 (Homo sapiens) (UniProt Q99549); assay: qHTS Validation Assay for Inhibitors for MPP8 Chromodomain Interactions with Methylated Histone Tails (AID 488949);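 further: AlphaScreen signal from MPP8 chromodomain bound to biotinylated H3K9me3 peptide; top concentration of the series differs between compounds; nearly all actives have a fitted effect of over 55% in size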
# Sequence of M-phase phosphoprotein 8 (Homo sapiens) (Q99549 whole entry, looked up): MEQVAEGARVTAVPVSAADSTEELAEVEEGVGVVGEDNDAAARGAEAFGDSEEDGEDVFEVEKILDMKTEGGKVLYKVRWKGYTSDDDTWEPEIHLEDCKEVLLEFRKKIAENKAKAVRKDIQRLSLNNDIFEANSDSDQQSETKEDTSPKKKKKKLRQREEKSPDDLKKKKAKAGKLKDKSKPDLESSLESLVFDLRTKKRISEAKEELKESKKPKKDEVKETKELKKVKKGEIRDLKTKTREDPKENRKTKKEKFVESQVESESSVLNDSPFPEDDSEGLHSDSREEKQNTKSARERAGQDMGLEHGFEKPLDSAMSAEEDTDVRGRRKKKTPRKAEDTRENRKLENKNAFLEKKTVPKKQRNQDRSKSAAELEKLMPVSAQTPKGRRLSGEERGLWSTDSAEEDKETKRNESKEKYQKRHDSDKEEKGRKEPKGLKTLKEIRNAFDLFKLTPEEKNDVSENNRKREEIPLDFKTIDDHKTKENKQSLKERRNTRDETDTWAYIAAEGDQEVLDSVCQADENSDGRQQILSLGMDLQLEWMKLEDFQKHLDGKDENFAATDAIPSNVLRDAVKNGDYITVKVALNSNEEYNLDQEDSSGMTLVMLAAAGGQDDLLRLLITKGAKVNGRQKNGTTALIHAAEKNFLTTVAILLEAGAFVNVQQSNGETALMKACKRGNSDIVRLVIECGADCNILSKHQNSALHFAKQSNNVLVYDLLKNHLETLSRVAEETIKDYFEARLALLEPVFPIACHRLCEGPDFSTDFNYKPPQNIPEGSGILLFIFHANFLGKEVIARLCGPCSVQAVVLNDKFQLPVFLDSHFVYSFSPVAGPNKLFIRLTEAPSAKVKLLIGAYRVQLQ
# In short: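 AlphaScreen proximity signal from streptavidin donor and Ni-chelate acceptor beads (10 ug/mL each) reported binding of MPP8 to trimethyl-K9 H3(1-18) peptide, both at 50 nM. The complex formed 30 min before a 30 min compound exposure at room temperature, in PBS pH 7.4.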
# [5] = biological target: Methanococcus maripaludis chaperonin (MmCpn) (UniProt Q6LX38); assay: High-Throughput Screening for Modulators of Cytosolic Chaperonin Activity: MmCpn Primary Screen (AID 488978);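 further: 50 nM MmCpn enzyme hydrolysing 30 µM ATP at 37 °C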
# Sequence of Methanococcus maripaludis chaperonin (MmCpn) (Q6LX38 1-543): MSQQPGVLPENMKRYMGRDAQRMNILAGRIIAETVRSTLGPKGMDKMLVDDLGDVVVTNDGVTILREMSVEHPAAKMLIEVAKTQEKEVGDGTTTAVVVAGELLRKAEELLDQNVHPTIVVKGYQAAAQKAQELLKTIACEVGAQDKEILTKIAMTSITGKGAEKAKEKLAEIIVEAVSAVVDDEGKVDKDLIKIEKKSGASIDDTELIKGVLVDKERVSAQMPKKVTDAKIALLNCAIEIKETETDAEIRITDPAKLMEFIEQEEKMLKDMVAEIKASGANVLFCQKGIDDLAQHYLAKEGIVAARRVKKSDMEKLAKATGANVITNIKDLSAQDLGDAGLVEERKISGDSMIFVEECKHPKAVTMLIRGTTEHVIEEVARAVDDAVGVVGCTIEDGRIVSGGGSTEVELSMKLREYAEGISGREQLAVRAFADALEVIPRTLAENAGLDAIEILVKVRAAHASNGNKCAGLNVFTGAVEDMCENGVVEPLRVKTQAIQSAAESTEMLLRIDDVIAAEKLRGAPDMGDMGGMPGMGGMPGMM
# In short: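 ATPase activity of 50 nM MmCpn was assayed with 30 uM ATP, 10 minutes at 37C, after a 5 min compound preincubation at room temperature. ADP production was read as HTRF emission at 590 and 665 nm.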
# [6] = biological target: Transient receptor potential cation channel subfamily V member 1 (Homo sapiens) (UniProt Q8NER1); assay: HTS Assay for Compounds that Act as Enhancers of the Vanilloid Receptor 1 (AID 488979)
# In short: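 Calcium influx kinetics via Fluo-8 (480/520 nm) in TRPV1-expressing cells, 2000/well cultured overnight at 35.5C. Compound-alone read 3 min (agonist phase), followed by EC20 capsaicin challenge for 2 min (enhancer phase).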
# [7] = biological target: Thyrotropin receptor (Homo sapiens) (UniProt P16473); assay: qHTS Assay for Antagonists of the Thyroid Stimulating Hormone Receptor (AID 488980); further: series mostly up to about 58 µM
# Sequence of Thyrotropin receptor (Homo sapiens) (P16473 whole entry, looked up): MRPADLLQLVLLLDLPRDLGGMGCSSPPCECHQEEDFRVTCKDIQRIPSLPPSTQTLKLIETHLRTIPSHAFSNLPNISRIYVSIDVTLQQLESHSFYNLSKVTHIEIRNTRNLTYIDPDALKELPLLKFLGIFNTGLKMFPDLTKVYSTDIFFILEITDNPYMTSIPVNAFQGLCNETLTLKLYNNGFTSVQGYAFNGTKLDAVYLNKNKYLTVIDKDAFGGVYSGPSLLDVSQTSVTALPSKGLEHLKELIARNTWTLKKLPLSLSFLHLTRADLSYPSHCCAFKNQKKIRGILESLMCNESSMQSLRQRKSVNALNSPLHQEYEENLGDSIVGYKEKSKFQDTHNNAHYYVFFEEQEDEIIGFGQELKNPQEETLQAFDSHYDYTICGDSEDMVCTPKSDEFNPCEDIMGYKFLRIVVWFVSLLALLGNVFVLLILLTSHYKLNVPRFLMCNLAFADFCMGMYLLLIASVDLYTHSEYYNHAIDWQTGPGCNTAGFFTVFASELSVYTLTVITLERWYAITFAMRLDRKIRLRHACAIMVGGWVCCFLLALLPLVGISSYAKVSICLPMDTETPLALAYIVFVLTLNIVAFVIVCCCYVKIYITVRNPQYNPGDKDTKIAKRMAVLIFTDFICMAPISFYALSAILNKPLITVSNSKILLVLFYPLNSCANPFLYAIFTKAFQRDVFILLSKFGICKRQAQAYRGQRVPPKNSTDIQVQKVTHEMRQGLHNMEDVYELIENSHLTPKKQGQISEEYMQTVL
# In short: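 Inhibition of cAMP raised by EC80 TSH (4 nM final) was read by HTRF, with lysate cAMP competing against cAMP-d2 for cryptate antibody after 30 min at room temperature. The cells were transfected HEK293 held in phosphodiesterase inhibitor RO 20-1724 at 70 uM.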
# [8] = biological target: D(1A) dopamine receptor (Homo sapiens) (UniProt P21728); assay: HTS Assay for Allosteric Agonists of the Human D1 Dopamine Receptor: Primary Screen for Agonists (AID 488981)
# Sequence of D(1A) dopamine receptor (Homo sapiens) (P21728 whole entry, looked up): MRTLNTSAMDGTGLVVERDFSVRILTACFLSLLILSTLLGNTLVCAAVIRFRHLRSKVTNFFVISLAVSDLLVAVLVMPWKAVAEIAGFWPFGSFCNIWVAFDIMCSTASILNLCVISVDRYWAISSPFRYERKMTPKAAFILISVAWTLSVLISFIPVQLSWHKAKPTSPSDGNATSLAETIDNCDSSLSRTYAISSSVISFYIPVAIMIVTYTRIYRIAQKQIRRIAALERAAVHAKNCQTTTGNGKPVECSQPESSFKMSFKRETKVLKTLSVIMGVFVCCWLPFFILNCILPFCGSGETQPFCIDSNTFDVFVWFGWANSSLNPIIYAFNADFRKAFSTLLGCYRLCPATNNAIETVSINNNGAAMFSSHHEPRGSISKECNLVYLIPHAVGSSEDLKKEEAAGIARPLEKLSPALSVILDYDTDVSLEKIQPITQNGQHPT
# In short: (§1)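 Calcium flux in an inducible, force-coupled HEK293 Trex D1 line (overnight at 30 C): agonist mode is the 180 s kinetic read after compound; potentiator mode is the following 180 s read after dopamine at EC20.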
# [9] = biological target: D(1A) dopamine receptor (Homo sapiens) (UniProt P21728); assay: HTS Assay for Allosteric Agonists of the Human D1 Dopamine Receptor: Primary Screen for Potentiators (AID 488982)
# In short: as §1
# [10] = biological target: D(1A) dopamine receptor (Homo sapiens) (UniProt P21728); assay: HTS Assay for Allosteric Agonists of the Human D1 Dopamine Receptor: Primary Screen for Antagonists (AID 488983);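 further: calcium flux response to an EC80 dopamine challenge measured with no-wash dye; nearly all actives have a fitted effect of over 65% in size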
# In short: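 Kinetic fluorescence at 1 cycle/sec tracked intracellular calcium in force-coupled, tetracycline-inducible HEK293 T-REx D1 cells. Loss of response to an EC80 dopamine dose, given 180 s after compound, marked antagonists.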
# [11] = biological target: ATP-dependent 6-phosphofructokinase (Trypanosoma brucei brucei) (UniProt O15648); assay: qHTS Assay to Find Inhibitors of T. brucei phosphofructokinase: hit validation (AID 492961);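 further: luminescence reports ADP formed as PFK phosphorylates fructose-6-phosphate with ATP; series mostly up to about 51 µM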
# Sequence of ATP-dependent 6-phosphofructokinase (Trypanosoma brucei brucei) (O15648 whole entry, looked up): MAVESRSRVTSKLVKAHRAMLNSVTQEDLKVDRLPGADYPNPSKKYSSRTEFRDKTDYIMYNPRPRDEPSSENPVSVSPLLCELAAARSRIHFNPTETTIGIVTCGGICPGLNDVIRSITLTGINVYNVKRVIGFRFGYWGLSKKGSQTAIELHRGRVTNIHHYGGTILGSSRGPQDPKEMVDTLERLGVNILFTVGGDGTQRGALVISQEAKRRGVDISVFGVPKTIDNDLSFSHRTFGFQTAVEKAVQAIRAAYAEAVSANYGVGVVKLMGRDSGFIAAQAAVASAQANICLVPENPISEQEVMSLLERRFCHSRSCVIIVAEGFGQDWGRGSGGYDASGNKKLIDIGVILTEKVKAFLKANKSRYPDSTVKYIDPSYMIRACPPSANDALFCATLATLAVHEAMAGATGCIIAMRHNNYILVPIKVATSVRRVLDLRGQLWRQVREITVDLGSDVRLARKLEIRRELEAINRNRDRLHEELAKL
# In short: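 Measures ADP output of PFK (1.25 nM) at 0.1 mM ATP, 0.5 mM F6P, pH 8.0 TEA buffer with 5 mM MgCl2. No-enzyme wells define full inhibition; uninhibited enzyme wells define zero.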
# [12] = Validation screen for small molecules that induce genotoxicity in human embryonic kidney (HEK293T) cells expressing luciferase-tagged ELG1 (AID 493106)
# In short: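 Cells were dispensed at 2,000 per well, then 23 nL compound or DMSO was pinned in. After 16 hr at 37 °C and 5% CO2, ONE-Glo reagent was added. Luciferase activity was measured following 30 min at room temperature.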
# [13] = biological target: ATPase family AAA domain-containing protein 5 (Homo sapiens) (UniProt Q96QE3); assay: Validation screen for small molecules that inhibit ELG1-dependent DNA repair in human embryonic kidney (HEK293T) cells expressing luciferase-tagged ELG1 (AID 493107);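 further: cells co-treated with the DNA-damaging agent 5-fluorouridine alongside compound; series mostly up to about 46 µM; inhibitors lower the ELG1-luciferase luminescence signal; nearly all actives have a fitted effect of over 70% in size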
# In short: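 Cells are dispensed in 1536-well format, then 5-fluorouridine and compound are pinned in. After a 16 hr incubation at 37 °C and 5% CO2, ONE-Glo is added and luciferase measured on a CCD imager.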
# [14] = Nrf2 qHTS screen for inhibitors: Validation (AID 493153; active means well fitted inhibition curve with a large enough effect in the main read-out, with a control signal flat, not every such curve was filed as active); details: viability change: measured here: cytotoxicity max response
# In short: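 A549 ARE_Fluc, 5% FBS OPTI-MEM; cpd titration, 18-24 h, 37°C/5% CO2. Read 1: CellTiter-Fluor (Ex 405/Em 525), cytotox. Read 2: luciferase lum, Nrf2 activity.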
# [15] = qHTS for Inhibitors of Cell Surface uPA Generation: Validation Assay (AID 493164);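 further: RAW 264.7 macrophage cells exposed to compound for 18 h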
# In short: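 ATP-Lite luminescence read-out: ATP remains high when uPA activity-dependent LF translocation into the cytoplasm is blocked. RAW 264.7 cells, 18 h compound exposure at 37 C; 7-point titration, 2.45 nM to 38.3 uM final.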
# [16] = biological target: Galactokinase (Homo sapiens) (UniProt P51570); assay: qHTS Validation Assay for Inhibitors of Human Galactokinase (GALK) (AID 493189)
# Sequence of Galactokinase (Homo sapiens) (P51570 whole entry, looked up): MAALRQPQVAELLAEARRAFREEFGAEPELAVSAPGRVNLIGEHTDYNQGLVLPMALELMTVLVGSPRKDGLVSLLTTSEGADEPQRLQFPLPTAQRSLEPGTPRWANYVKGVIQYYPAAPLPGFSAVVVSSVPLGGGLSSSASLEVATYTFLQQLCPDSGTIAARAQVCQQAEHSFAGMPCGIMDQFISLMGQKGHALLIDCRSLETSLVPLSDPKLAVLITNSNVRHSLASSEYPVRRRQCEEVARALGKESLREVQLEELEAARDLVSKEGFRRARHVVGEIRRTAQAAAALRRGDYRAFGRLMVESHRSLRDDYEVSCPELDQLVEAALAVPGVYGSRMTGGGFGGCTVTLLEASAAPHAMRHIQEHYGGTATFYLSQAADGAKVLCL
# In short: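 Inhibition was measured as remaining ATP, detected by luciferase luminescence after a 1 h room-temperature reaction. Final conditions: 5 nM GALK, 100 uM galactose, 35 uM ATP, pH 8.0 HEPES buffer.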
# [17] = Validation screen for small molecules that induce DNA re-replication in SW480 colon adenocarcinoma cells (AID 504364)
# In short: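 Image-based qHTS: compounds were incubated with SW480 cells for 48 hr, nuclei stained with Hoechst, and per-nucleus fluorescence intensity scanned to flag cells with excess DNA content.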
# [18] = biological target: Peptidyl-prolyl cis-trans isomerase NIMA-interacting 1 (Homo sapiens) (UniProt Q13526); assay: qHTS Validation Assay to Find Inhibitors of Pin1 (AID 504536; active means well fitted inhibition curve with a large enough effect in the polarisation, with a control signal flat, not every such curve was filed as active; the % refers to the polarisation)
# Sequence of Peptidyl-prolyl cis-trans isomerase NIMA-interacting 1 (Homo sapiens) (Q13526 whole entry, looked up): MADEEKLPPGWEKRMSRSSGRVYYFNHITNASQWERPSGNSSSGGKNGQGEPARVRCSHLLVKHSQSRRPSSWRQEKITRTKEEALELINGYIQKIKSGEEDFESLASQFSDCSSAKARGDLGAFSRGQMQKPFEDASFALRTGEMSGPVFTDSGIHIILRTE
# In short: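 Fluorescence polarization competition: compounds (titration) displace HiFluor-488-labeled Pin1-1b peptide from Pin1 (0.3 uM final) in pH 7.5 HEPES buffer with DTT, 10 min at room temperature; %Activity normalized to no-enzyme wells, curves fitted.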
# [19] = biological target: Phosphoglycerate kinase, glycosomal (Trypanosoma brucei brucei) (UniProt P07378); assay: qHTS Validation Assay to Find Inhibitors of Phosphoglycerate Kinase (AID 504547)
# Sequence of Phosphoglycerate kinase, glycosomal (Trypanosoma brucei brucei) (P07378 whole entry, looked up): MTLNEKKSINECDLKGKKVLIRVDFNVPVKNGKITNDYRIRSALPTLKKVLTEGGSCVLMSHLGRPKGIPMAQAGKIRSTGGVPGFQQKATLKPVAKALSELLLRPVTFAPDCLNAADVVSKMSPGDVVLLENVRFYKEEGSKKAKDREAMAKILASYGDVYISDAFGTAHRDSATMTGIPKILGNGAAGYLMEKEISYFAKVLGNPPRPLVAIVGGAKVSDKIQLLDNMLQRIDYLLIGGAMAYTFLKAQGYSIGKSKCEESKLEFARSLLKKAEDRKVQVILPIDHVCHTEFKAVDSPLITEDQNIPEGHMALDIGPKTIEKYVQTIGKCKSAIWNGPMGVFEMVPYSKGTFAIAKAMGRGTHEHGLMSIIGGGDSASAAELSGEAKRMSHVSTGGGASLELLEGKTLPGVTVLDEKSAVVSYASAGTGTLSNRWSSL
# In short: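 Luminescence end-point (Kinase-Glo Plus, 10 min) after a 60 min room-temperature coupled reaction. GAPDH at 100nM final supplies 1,3-BPG to PGK. Buffer: 100mM TEA pH 7.6, 5mM MgCl2, 0.01% Tween-20. Wells lacking PGK served as controls.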
smiles,measurement,setting,value
CN1Cc2c(N)cccc2C(c2ccccc2)C1 (centres undefined),outcome,[1],inactive
same,outcome,[2],inactive
same,outcome,[3],inactive
same,outcome,[4],inactive
same,outcome,[5],inactive
same,outcome,[6],inactive
same,outcome,[7],inactive
same,outcome,[8],inactive
same,outcome,[9],inactive
same,outcome,[10],inactive
same,Potency,[11],inactive
same,outcome,[12],inactive
same,outcome,[13],inactive
same,outcome,[14],inactive
same,viability change,[14],7.68%
same,outcome,[15],inactive
same,outcome,[16],inactive
same,outcome,[17],inactive
same,outcome,[18],inactive
same,outcome,[19],inactive
O=C(COc1ccc(Cl)cc1)OCCNC12CC3CC(CC(C3)C1)C2,Potency,[11],inactive
CC1=C(/C=C/C(C)=C/C=C/C(C)=C/C=C/C=C(C)/C=C/C=C(C)/C=C/C2=C(C)C(=O)CCC2(C)C)C(C)(C)CCC1=O,Potency,[11],inactive
Cc1ccccc1OCC(O)CNCCOc1ccc(C(N)=O)cc1 (centres undefined),Potency,[11],inactive
CC(C)=O,Potency,[11],inactive
COC(=O)[C@H]1[C@H]2C[C@@H]3c4[nH]c5ccccc5c4CCN3C[C@H]2C[C@@H](OC(=O)c2cc(OC)c(OC)c(OC)c2)[C@@H]1OC,Potency,[11],inactive
CC1(C)C(C=C(Cl)Cl)C1C(=O)OCc1cccc(Oc2ccccc2)c1 (centres undefined),Potency,[11],inactive
CC(C)(C)NC(=O)[C@@H]1C[C@@H]2CCCC[C@@H]2CN1C[C@@H](O)[C@H](Cc1ccccc1)NC(=O)[C@H](CC(N)=O)NC(=O)c1ccc2ccccc2n1,Potency,[11],inactive
CN(C)CCCN1c2ccccc2C(C)(C)c2ccccc21,Potency,[11],inactive
CCCCCCCCCCCCCCCC(=O)OCC(COC(=O)CCCCCCCCCCCCCCC)OC(=O)CCCCCCCCCCCCCCC,Potency,[11],inactive
